# In all, about 48,000 compounds went through this assay and about 13,000 (27%) showed an effect of 50% or more. The list shows a part of the results.
# System: Wolbachia pipientis
# Experiment: Anti-Wolbachia Cell-Based Screen
# Assay type: functional
# Design: scale not given: in the data most compounds retested in dose-response had high values
# Settings: 5 µM
row,SMILES,Percent Effect [%]
1,C=C(C)COc1cccc(C(=O)N(CC)Cc2nccn2C)c1,0.123
2,CCC1CCCCN1C(=O)Cn1cnc(C#N)n1 (configuration not stated),-4.598
3,CNC(=O)CN1CCO[C@H]2CN(CC3CCOC3)C[C@H]21.O=C(O)C(F)(F)F.O=C(O)C(F)(F)F (some centres not stated),19.99
4,CCCc1cc(=O)[nH]c2nnc(SCC(=O)OC)n12,10.3
5,CCC(=O)N1CCC2(C=C(C(=O)N(C)C)c3ccccc32)CC1,99.74
6,CCN1CC(C(=O)N2CCN(CCn3cccc3)CC2)CC1=O (configuration not stated),-5.842
7,CCC(CNC(=O)OC)(OC)c1ccccc1 (configuration not stated),1.829
8,Cc1nnc(NCC(c2ccco2)N(C)C)c(C#N)c1C (configuration not stated),0.3665
9,Cc1cccc(N2CCN(CCC(=O)NCc3nnc[nH]3)CC2)c1,-0.9949
10,CC(C)Nc1nc2c(c(NC3CC3)n1)CCN(C(=O)C1CCOC1)CC2 (configuration not stated),25.31
11,CC(C)N1CCc2c(CNC(=O)c3nccn3C)cncc2C1.Cl.Cl.Cl,1.546
12,Cc1cc(C)n(-c2cncc(N3CCN(C(=O)C(C)(C)C)CC3)n2)n1,6.121
13,OC1CN(Cc2cccc(N3CCOCC3)c2)Cc2ccccc21 (configuration not stated),-36.91
14,Cc1cnn(CC2CCCN2Cc2nnc(C)o2)c1 (configuration not stated),108.8
15,Cc1ncsc1C(=O)N1CCN(CCC(C)C)CC1,114
16,O=C(c1cnc(-c2ncccn2)s1)N1CCCC1Cn1cccn1 (configuration not stated),93.22
17,N#Cc1ccc(SCCC(=O)N(Cc2cccnc2)C2CC2)cc1,-7.889
18,CC(C)NC(=O)N1CCC2(CC1)Cc1ccccc1CNC2=O,106.4
19,Cc1ccn(CC(=O)NCCCOc2ccccc2F)c(=O)c1,116.2
20,N#Cc1ccccc1C(=O)NCCC1CN(Cc2ccco2)CCO1 (configuration not stated),86.72
21,CCCN1CCC(N2CCN(c3cccc(C)n3)CC2)CC1,3.962
22,CC(=O)NCCCSC1CCCN(c2ccccc2F)C1=O (configuration not stated),-23.33
23,Cc1cc(C)cc(-c2cc(C3CCOC3)c(C#N)c(N)n2)c1 (configuration not stated),8.915
24,Cc1cc(C)n(CCNCc2cc(-c3ccc(F)cc3)c[nH]c2=O)n1,135.5
25,COc1ccc(CN2CCCCC2CNC(=O)OC(C)(C)C)cc1F (configuration not stated),23.02
26,COc1ccc(CN2CCC[C@H]2c2nc(-c3cncnc3N)no2)cc1,-2.568

row,SMILES,Percent Effect [%]
1,CN(CCc1cn[nH]c1)Cc1nc(Cc2cccc(C(F)(F)F)c2)no1,-3.312
2,Cc1ccc(S(=O)(=O)NCC(C)(C)N)c(F)c1.Cl,102.6
3,COc1ccc(-c2noc(C3CC(C(C)C)=NO3)n2)cc1 (configuration not stated),-24.09
4,CNc1nc(C(=O)N2CCCC(CO)(CCCOC)C2)cs1 (configuration not stated),-13.19
5,O=C(NC1CC1)[C@H]1C[C@H]2OCC[C@H]2N(CC2CCOCC2)C1.O=C(O)C(F)(F)F,0.97
6,CC(=O)c1cc(CN2C[C@H]3CC[C@@H]2CN(Cc2c(C)noc2C)C3)cs1,0.576
7,O[C@@]1(Cn2cnc(Cl)c2Cl)CCCN2CCCC[C@@H]21,101.1
8,CC(C)N(Cc1cccnc1)C(=O)CSc1ccc(C#N)cc1,-11.42
9,CCCc1cc(=O)[nH]c2nnc(SCC(=O)NCCc3ccccc3)n12,12.93
10,O=C(Cc1cccs1)NCCNc1nccc(C(F)(F)F)n1,-1.179
11,COCC(=O)N1CCCN(C(=O)C2Cc3ccccc3CN2C)CC1 (configuration not stated),-0.0278
12,COCCSc1ccc(-n2ccnc2)nn1,19.88
13,Cc1cnc(N2CCCOC(CN3CCCCC3)C2)nc1 (configuration not stated),-5.032
14,Fc1cccc(CNCC2OCCc3cn(CC4CCOCC4)nc32)c1.O=C(O)C(F)(F)F (configuration not stated),-13.58
15,O=C(O)C(F)(F)F.O=c1ccc2c(n1CC1CC1)CCC(NCc1cccs1)C2 (configuration not stated),108.8
16,CCC1CN(CC(=O)Nc2sccc2C#N)CCO1 (configuration not stated),-10.74
17,CSCCC(C)(O)CNC(=O)c1ccsc1 (configuration not stated),-0.07665
18,CNc1cc(C(=O)N2CCCCC2CCn2ccnc2C)ccn1 (configuration not stated),14.21
19,Fc1cccnc1CN1CCCCC1c1ccn2ccnc2n1 (configuration not stated),6.686
20,COCCCN1CCN(c2ncnc3nc(C)cc(C)c23)CC1,-12.49
21,CCn1cnnc1CNC(=O)c1ccc(Cl)cc1F,9.197
22,Cc1nc(COCc2nc3c(o2)CN(C(=O)c2ccc[nH]2)C3)cs1.O=C(O)C(F)(F)F,-0.815
23,CCCS(=O)(=O)NC1CCc2c(ccc(=O)n2CC2CC2)C1 (configuration not stated),-27.38
24,O=C(NCCc1nncn1C1CC1)C1SCCc2ccccc21 (configuration not stated),-2.915
25,NCC1Cc2cc(Oc3cc(F)c(CN4CCCC4)c(F)c3)ccc2O1 (configuration not stated),-5.798
26,Cc1noc(CN(C)c2ccccc2)n1,0.05791

row,SMILES,Percent Effect [%]
1,Cc1nc(C)n(CC2CCCN2Cc2ncc(C(C)(C)C)o2)n1 (configuration not stated),109.1
2,CC(C)OCCCN1CCCC(c2nc3ccccc3n2C(C)C)C1 (configuration not stated),-14.63
3,Cc1cccc(N(C)S(=O)(=O)c2cc(C(=O)O)cs2)c1,112.1
4,O=C(NC1CC1)[C@H]1CC[C@@H]2[C@@H](CCN2CCOCc2ccccc2)O1.O=C(O)C(F)(F)F,6.133
5,N#Cc1ccc(Cl)cc1NCC1CCOC1 (configuration not stated),108.5
6,O=C(c1ccccc1Cl)N1CC[C@H](O)[C@@H](N2CCOCC2)CC1,95.8
7,CS(=O)(=O)NC[C@]12COC[C@H]1CN(C(=O)c1cnccn1)C2,-1.744
8,NC(=O)c1ccc(OCCCN2C[C@H](C3CC3)[C@@H](N)C2)cc1,-11.21
9,Clc1ccc(-c2cnc(CNC3CCc4ncnn4C3)o2)cc1 (configuration not stated),-3.633
10,COc1ccc(C)cc1CC(=O)NS(=O)(=O)c1ccc(C(N)=O)cc1,115.9
11,CC(C)NC(=O)N1CCN(CC2CC2)CC2(CC(=O)N(C)C2)C1.O=C(O)C(F)(F)F (configuration not stated),10.52
12,O=C(NC[C@H]1OC[C@@H](NCc2cccs2)[C@@H]1O)N1CCOCC1,1.798
13,O=C(c1ccco1)N1CCc2onc(CN3CCCC3)c2C1,-15.89
14,O=C(c1cnn[nH]1)N(Cc1ccncc1)CC1CCCO1 (configuration not stated),-2.849
15,COc1cccc(SCC(=O)N2CCC(N3CCCC3=O)CC2)c1,-9.437
16,Cc1nn(C)c(Cl)c1C(=O)NCC1(C(N)=O)CCOCC1,99.78
17,COc1ccnc(NC2CCN(CC(=O)Nc3ccccc3)CC2)n1,-1.982
18,COCC(O)CN1CCC(NC(=O)c2cscc2C)CC1 (configuration not stated),-6.433
19,O=C(NCCN1CCOCC1)C(OC1CCCC1)c1ccccc1 (configuration not stated),1.172
20,O=C(Nc1cnccn1)[C@H]1CC[C@@H]2[C@@H](CCN2Cc2ccoc2)O1.O=C(O)C(F)(F)F,111.7
21,CCC[C@@H]1CN(Cc2nnc(-c3cccnc3)o2)C[C@H]1NC(C)=O,-9.676
22,Cc1cccc(CN2CCc3[nH]nc(C(=O)N4CCOCC4)c3C2)n1,9.618
23,Cc1ccc2c(n1)N(CCN(C)C)CCN(C(=O)c1ccoc1)C2.O=C(O)C(F)(F)F.O=C(O)C(F)(F)F,2.564
24,Cc1cnc(CN2CCN(C(C)c3nc(C(C)C)no3)CC2)cn1 (configuration not stated),10.96
25,CCc1ccc(C(=O)N2CC[C@](C)(O)[C@H](C)C2)[nH]1,-16.61
26,COCCNS(=O)(=O)c1ccc(CNc2ncccc2C#N)cc1,18.7

row,SMILES,Percent Effect [%]
1,c1ccc(-c2nc(CNC3CCc4ncnn4C3)co2)cc1 (configuration not stated),3.463
2,COc1cccc(C(=O)N2CCN(Cc3nc(C(C)C)no3)CC2)c1,117.9
3,CC1(C)CCC(C(=O)N2CCCO2)c2ccccc21 (configuration not stated),6.18
4,O=C1CCC[C@]2(CN(S(=O)(=O)C3CCCCC3)C[C@H]2c2cccnc2)N1,155.7
5,Cc1nn(C)c(C)c1CC(=O)N1CCCC(n2ccnc2)C1 (configuration not stated),-6.925
6,COCC1c2nnn(CC3CC3)c2CCN1C(=O)c1cccn1C (configuration not stated),-3.461
7,O=S(=O)(NCCN1CC=CC1)c1cncc(Cl)c1,-9.615
8,NC(c1ccc(F)cc1)c1cccs1 (configuration not stated),14.08
9,COc1cccc(F)c1CN1CCC(c2nccc(C)n2)C1 (configuration not stated),140.3
10,Cc1nc(NCCc2noc(C3CCCO3)n2)c2sccc2n1 (configuration not stated),194.7
11,Cc1cc(C)n(Cc2cc(C(=O)N3CCCCC3c3nccs3)n[nH]2)n1 (configuration not stated),94.44
12,c1ccc(SCCN2CCN(CCn3cncn3)CC2)cc1,8.727
13,Cc1ccc(F)cc1NC(=O)CNc1cccc2c1CCCC2,-15.05
14,CC(C)c1nc(/C=C/c2cnn(-c3ccc(Cl)cc3)c2)ncc1C(=O)O,-7.437
15,CC(Cn1ccnc1)NC(=O)N1CCN(Cc2cccnc2)CC1 (configuration not stated),-2.682
16,COc1ccc2c(C)nc(N3C[C@@H](C)O[C@@H](C)C3)nc2c1,-4.468
17,CCN1N=C(C(=O)N2CCCC(c3nc(C)cs3)C2)CCC1=O (configuration not stated),85.99
18,O=C(c1cnc(O)cn1)N(Cc1ccsc1)CC1CCCO1 (configuration not stated),-2.864
19,O=C(c1cn(CCN2CCCCC2)nn1)N1CCSCC1,10.37
20,CNC(=O)C1CN(C(C)C)CCN1c1ncccn1 (configuration not stated),82.95
21,CCN(CC)C(=O)CCCNC(=O)Cc1nc(-c2ccco2)oc1C,-23.46
22,CCN(Cc1nc2c(cnn2C)c(=O)[nH]1)Cc1ccccc1C,-3.933
23,CC(=O)Nn1c(C)cc(CN2CCC(C(=O)N3CCCC3)CC2)c1C,13.77
24,Cc1ccc(C(=O)N2CC(=O)N(Cc3ccco3)CC(O)C2)cc1 (configuration not stated),118.6
